PubChem BioAssay (Tox21)
Results filed as inconclusive are left out. A call without a number means that no potency is given here. Active and inactive are the calls of the source. Unless noted, the call rests on the fitted dose curve; in most records, active means well fitted curve in the direction sought with a large enough effect in the repeat runs; inconclusive means weak or mixed curves; inactive means no such curve, though single readings can be large; an effect the other way counts as inactive or inconclusive.

Assays:
[1] = qHTS assay to identify small molecule antagonists of the thyroid receptor (TR) signaling pathway - cell viability counter screen (AID 743064); further: nearly all actives have a fitted effect of over 50% in size; further: potency means the concentration at half of the fitted maximal effect
Method in brief: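 GH3.TRE-Luc cells, 4 h pre-plating; cpd + T3 1 nM final; 37 °C 23.5 h; CellTiter-Fluor 30 min; fluorescence read.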

[2] = qHTS assay to identify small molecule antagonists of the thyroid receptor (TR) signaling pathway (AID 743065); further: nearly all actives have a fitted effect of over 55% in size; further: potency means the concentration at half of the fitted maximal effect
Method in brief: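 Antagonism measured as loss of luciferase signal in GH3 cells stably carrying a TRE-luciferase reporter, co-treated with compound and T3 (1 nM final) for 23.5 h at 37 C. Viability was read in the same well by CellTiter-Fluor.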

[3] = tested on: thyroid hormone receptor (rat, GH3 cells); experiment: qHTS assay to identify small molecule agonists of the thyroid receptor (TR) signaling pathway (AID 743066; calls by dose curve)
[4] = molecular target: Estrogen receptor (Homo sapiens) (UniProt P03372); experiment: qHTS assay to identify small molecule antagonists of the estrogen receptor alpha (ER-alpha) signaling pathway (AID 743069; active means well fitted curve in the direction sought with a large enough effect in the signal ratio in the repeat runs, not every such curve was filed as active; the % refers to the signal ratio)
Sequence of Estrogen receptor (Homo sapiens) (P03372 whole entry, looked up): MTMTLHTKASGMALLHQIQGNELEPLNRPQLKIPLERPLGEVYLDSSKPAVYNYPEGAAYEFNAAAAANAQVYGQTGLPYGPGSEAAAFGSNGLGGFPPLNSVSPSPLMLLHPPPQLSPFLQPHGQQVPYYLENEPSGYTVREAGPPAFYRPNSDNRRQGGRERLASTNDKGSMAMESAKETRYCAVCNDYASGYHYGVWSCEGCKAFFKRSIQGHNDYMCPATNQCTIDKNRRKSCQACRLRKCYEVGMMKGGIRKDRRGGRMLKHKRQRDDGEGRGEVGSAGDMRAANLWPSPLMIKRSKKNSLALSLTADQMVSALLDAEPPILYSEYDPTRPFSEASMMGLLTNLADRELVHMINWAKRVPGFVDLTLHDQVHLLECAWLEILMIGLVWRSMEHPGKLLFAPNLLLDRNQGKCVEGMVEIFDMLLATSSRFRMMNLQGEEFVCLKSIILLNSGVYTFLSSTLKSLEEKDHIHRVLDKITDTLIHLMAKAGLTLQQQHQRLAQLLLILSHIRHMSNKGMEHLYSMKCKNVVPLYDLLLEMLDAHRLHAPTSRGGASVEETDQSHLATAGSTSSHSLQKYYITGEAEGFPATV
Method in brief: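 Fluorescence intensity from a beta-lactamase FRET substrate served as the read-out. Cells: HEK293 with stably integrated ER-alpha-UAS-bla reporter. Agonist 17beta-estradiol was co-added with compounds; incubation 18 hr at 37C, substrate 2 hr at room temperature.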

[5] = molecular target: Estrogen receptor (Homo sapiens) (UniProt P03372); experiment: qHTS assay to identify small molecule agonists of the estrogen receptor alpha (ER-alpha) signaling pathway (AID 743075; calls by dose curve)
[6] = molecular target: Estrogen receptor (Homo sapiens) (UniProt P03372); experiment: qHTS assay to identify small molecule agonists of the estrogen receptor alpha (ER-alpha) signaling pathway using the BG1 cell line (AID 743079); further: nearly all actives have a fitted effect of over 20% in size
[7] = qHTS assay to identify small molecule antagonists of the estrogen receptor alpha (ER-alpha) signaling pathway using the BG1 cell line (AID 743080; calls by dose curve;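 further: BG1 cells stimulated with 17beta-estradiol alongside compound; series mostly up to about 70 µM; nearly all actives have a fitted effect of over 25% in size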)
Method in brief: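 Endogenous full-length ER-alpha in BG1-Luc-4E2 cells drives a stably integrated 4×ERE luciferase gene; compounds were tested against 17beta-estradiol over 21.5 h, with luminescence and multiplexed viability fluorescence recorded.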

[8] = qHTS assay to identify small molecule antagonists of the estrogen receptor alpha (ER-alpha) signaling pathway using the BG1 cell line - cell viability counter screen (AID 743081);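 further: compound given together with 17beta-estradiol as the ER stimulus; series mostly up to about 70 µM; nearly all actives have a fitted effect of over 45% in size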
Aromatase (Homo sapiens) = Aromatase (Homo sapiens) (UniProt P11511); experiment: qHTS assay to identify aromatase inhibitors (AID 743083); further: series mostly up to about 70 µM; nearly all actives have a fitted effect of over 55% in size
Sequence of Aromatase (Homo sapiens) (P11511 whole entry, looked up): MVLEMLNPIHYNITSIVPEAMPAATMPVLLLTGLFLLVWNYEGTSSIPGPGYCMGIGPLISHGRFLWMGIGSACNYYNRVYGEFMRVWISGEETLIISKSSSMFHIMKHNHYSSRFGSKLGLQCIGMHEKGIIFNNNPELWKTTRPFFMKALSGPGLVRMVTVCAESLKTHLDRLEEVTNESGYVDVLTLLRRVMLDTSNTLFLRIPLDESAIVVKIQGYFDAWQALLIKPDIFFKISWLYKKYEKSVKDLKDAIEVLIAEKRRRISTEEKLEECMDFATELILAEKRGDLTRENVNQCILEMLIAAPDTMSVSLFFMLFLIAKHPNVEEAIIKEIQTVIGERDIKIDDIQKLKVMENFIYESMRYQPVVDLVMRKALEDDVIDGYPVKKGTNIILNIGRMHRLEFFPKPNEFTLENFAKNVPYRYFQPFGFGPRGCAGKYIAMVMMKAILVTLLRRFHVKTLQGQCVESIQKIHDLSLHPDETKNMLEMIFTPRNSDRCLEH

[9] = qHTS assay to identify aromatase inhibitors - cell viability counter screen (AID 743084);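 further: cells stimulated with testosterone during compound exposure; nearly all actives have a fitted effect of over 55% in size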
[10] = molecular target: Aryl hydrocarbon receptor (Homo sapiens) (UniProt P35869); experiment: qHTS assay to identify small molecule that activate the aryl hydrocarbon receptor (AhR) signaling pathway (AID 743085); further: nearly all actives have a fitted effect of over 15% in size; further: potency means the concentration at half of the fitted maximal effect;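 on activation: HG2L7.5c1 human HepG2 liver cells with stably integrated DRE-driven firefly reporter; series mostly up to about 70 µM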
Sequence of Aryl hydrocarbon receptor (Homo sapiens) (P35869 whole entry, looked up): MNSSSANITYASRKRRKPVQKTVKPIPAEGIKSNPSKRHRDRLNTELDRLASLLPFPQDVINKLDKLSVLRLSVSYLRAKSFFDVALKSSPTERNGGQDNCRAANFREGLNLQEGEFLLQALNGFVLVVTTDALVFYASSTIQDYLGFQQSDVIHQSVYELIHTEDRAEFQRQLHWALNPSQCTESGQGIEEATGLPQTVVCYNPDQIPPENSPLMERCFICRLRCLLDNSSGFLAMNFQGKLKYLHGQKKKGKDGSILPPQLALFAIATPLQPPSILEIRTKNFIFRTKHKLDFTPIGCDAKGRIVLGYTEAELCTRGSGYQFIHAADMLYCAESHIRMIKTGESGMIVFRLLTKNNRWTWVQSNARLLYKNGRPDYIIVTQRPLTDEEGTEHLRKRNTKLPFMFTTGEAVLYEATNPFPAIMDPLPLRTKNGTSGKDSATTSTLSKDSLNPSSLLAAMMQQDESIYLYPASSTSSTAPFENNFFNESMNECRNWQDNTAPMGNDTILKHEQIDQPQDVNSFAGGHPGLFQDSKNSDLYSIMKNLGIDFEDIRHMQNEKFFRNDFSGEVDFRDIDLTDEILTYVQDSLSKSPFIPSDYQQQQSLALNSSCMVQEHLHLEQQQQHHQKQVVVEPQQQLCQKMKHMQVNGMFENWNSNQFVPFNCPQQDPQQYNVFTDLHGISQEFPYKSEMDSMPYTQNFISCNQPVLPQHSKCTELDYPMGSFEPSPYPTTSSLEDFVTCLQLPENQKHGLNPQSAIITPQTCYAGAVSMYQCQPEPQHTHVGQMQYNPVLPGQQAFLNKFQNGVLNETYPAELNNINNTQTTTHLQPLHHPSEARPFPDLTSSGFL
Method in brief: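 Luminescence read-out: ONE-Glo reagent, 30 min at room temperature, in HG2L7.5c1 HepG2 reporter cells treated 24 h at 37C. Viability was measured beforehand by CellTiter-Fluor fluorescence after 30 min at 37C.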

[11] = molecular target: Peroxisome proliferator-activated receptor gamma (Homo sapiens) (UniProt P37231); experiment: qHTS assay to identify small molecule agonists of the peroxisome proliferator-activated receptor gamma (PPARg) signaling pathway (AID 743094; active means well fitted activation curve with a large enough effect in the signal ratio in the repeat runs, not every such curve was filed as active; the % refers to the signal ratio)
Sequence of Peroxisome proliferator-activated receptor gamma (Homo sapiens) (P37231 whole entry, looked up): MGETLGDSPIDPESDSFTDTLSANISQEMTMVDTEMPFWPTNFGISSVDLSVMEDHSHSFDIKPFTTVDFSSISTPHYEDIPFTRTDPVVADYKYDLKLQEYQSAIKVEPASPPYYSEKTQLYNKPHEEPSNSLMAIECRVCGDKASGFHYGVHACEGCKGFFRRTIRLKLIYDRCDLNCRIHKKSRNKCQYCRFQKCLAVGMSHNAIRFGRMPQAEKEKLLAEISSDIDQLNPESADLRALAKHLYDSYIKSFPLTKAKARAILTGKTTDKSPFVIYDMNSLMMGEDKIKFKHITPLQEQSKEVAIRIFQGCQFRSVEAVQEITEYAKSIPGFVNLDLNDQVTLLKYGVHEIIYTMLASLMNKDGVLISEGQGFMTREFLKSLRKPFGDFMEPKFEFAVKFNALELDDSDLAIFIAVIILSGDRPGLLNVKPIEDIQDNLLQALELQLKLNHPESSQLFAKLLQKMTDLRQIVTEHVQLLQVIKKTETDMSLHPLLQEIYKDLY
Method in brief: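 Fluorescence-based beta-lactamase readout in HEK293H PPARg UAS-bla cells after 17 h compound exposure (37C) and 1 h B/G FRET substrate incubation at room temperature.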

[12] = molecular target: Peroxisome proliferator-activated receptor gamma (Homo sapiens) (UniProt P37231); experiment: qHTS assay to identify small molecule antagonists of the peroxisome proliferator-activated receptor gamma (PPARg) signaling pathway (AID 743191; calls by dose curve; further: series mostly up to about 63 µM; nearly all actives have a fitted effect of over 30% in size)
Method in brief: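 Beta-lactamase reporter under UAS control in HEK293H PPARg-bla cells; compound treatment 17 h at 37C. Read-out: fluorescence intensity after 1 h room-temperature incubation with LiveBLAzer B/G FRET substrate.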

[13] = qHTS assay for small molecule agonists of the antioxidant response element (ARE) signaling pathway - cell viability counter screen (AID 743203; calls by dose curve; further: nearly all actives have a fitted effect of over 55% in size)
Method in brief: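 Parallel cytotoxicity read-out for the ARE-bla screen: HepG2 reporter cells, 16 hrs with compounds, then CellTiter-Glo luminescence.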

[14] = qHTS assay for small molecule activators of the heat shock response signaling pathway - cell viability counter screen (AID 743209); further: nearly all actives have a fitted effect of over 50% in size
Method in brief: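 To flag cytotoxic compounds, HSE-bla HeLa cells plated at 1500 cells/well were dosed for 5 h at 37 C, followed by the reporter FRET read and then CellTiter-Glo, with luminescence recorded 30 min after reagent addition.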

[15] = qHTS assay for small molecule activators of the heat shock response signaling pathway (AID 743210; active means well fitted activation curve with a large enough effect in the signal ratio in the repeat runs, with a control signal flat, not every such curve was filed as active; the % refers to the signal ratio;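 further: HeLa cells with beta-lactamase reporter driven by heat shock elements; series mostly up to about 63 µM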)
Method in brief: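 Fluorescence from a cleaved B/G FRET substrate (2.5 h, room temp) reports HSE-driven beta-lactamase in HeLa cells treated 5 h at 37 C with DMSO-dissolved compounds.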

[16] = qHTS assay to identify small molecule antagonists of the estrogen receptor alpha (ER-alpha) signaling pathway - cell viability counter screen (AID 743074; calls by dose curve; further: nearly all actives have a fitted effect of over 45% in size)
[17] = qHTS assay to identify small molecule that activate the aryl hydrocarbon receptor (AhR) signaling pathway - cell viability counter screen (AID 743086);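 further: HepG2 liver cells carrying the AhR DRE luciferase reporter; series mostly up to about 70 µM; nearly all actives have a fitted effect of over 45% in size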
Method in brief: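 Cytotoxicity counter screen: CellTiter-Fluor signal (30 min, 37 C) in 4000 HepG2 cells/well carrying the DRE-luciferase reporter, following 24 h compound exposure at 37 C.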

[18] = qHTS assay to identify small molecule antagonists of the peroxisome proliferator-activated receptor gamma (PPARg) signaling pathway - cell viability counter screen (AID 743194); further: nearly all actives have a fitted effect of over 55% in size
Method in brief: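 Viability was measured as CellTiter-Glo luminescence in GeneBLAzer PPARg UAS-bla HEK293H cells. These cells had been exposed 17 h at 37 C to compounds together with rosiglitazone at 50 nM final, with the beta-lactamase readout taken in the same wells.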

[19] = qHTS assay for small molecule agonists of the antioxidant response element (ARE) signaling pathway (AID 743202; active means well fitted activation curve with a large enough effect in the signal ratio in the repeat runs, not every such curve was filed as active; the % refers to the signal ratio)
Method in brief: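 Beta-lactamase reporter activity, read as fluorescence intensity, reflects ARE/Nrf2 pathway induction in HepG2 cells after 16 h compound exposure at 37 C; substrate loading was 2 h at room temperature.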

O=C1CCCC(=O)O1
Potency [1]: inactive
Potency [2]: inactive
outcome [3]: inactive
outcome [4]: inactive
outcome [5]: inactive
Potency [6]: inactive
Potency [7]: inactive
outcome [8]: inactive
Potency (Aromatase (Homo sapiens)): inactive
Potency [9]: inactive
Potency [10]: inactive
outcome [11]: inactive
Potency [12]: inactive
outcome [13]: inactive
outcome [14]: inactive
outcome [15]: inactive

CN=C(NC#N)Nc1ccc(C2=NNC(=O)CC2C)cc1 (configuration not stated)
Potency [1]: inactive
Potency [2]: inactive
outcome [3]: inactive
outcome [16]: inactive
outcome [8]: inactive
Potency (Aromatase (Homo sapiens)): inactive
Potency [9]: inactive
Potency [10]: inactive
Potency [17]: inactive
outcome [11]: inactive
Potency [12]: inactive
outcome [18]: inactive
Potency [19]: inactive
outcome [13]: inactive
outcome [14]: inactive
outcome [15]: inactive

CC(C)NCC(O)COc1ccc(COCCOC(C)C)cc1 (configuration not stated)
Potency [1]: inactive
Potency [2]: inactive
outcome [3]: inactive
outcome [4]: inactive
outcome [16]: inactive
outcome [5]: inactive
Potency [6]: inactive
Potency [7]: inactive
outcome [8]: inactive
Potency [9]: inactive
Potency [10]: inactive
outcome [11]: inactive
Potency [12]: inactive
outcome [18]: inactive
outcome [13]: inactive
outcome [14]: inactive
outcome [15]: inactive

CN(CCOc1ccc(NS(C)(=O)=O)cc1)CCc1ccc(NS(C)(=O)=O)cc1
Potency [1]: inactive
Potency [2]: inactive
outcome [3]: inactive
outcome [16]: inactive
outcome [5]: inactive
Potency [6]: inactive
Potency [7]: inactive
outcome [8]: inactive
Potency (Aromatase (Homo sapiens)): inactive
Potency [10]: inactive
Potency [17]: inactive
outcome [11]: inactive
outcome [18]: inactive
Potency [19]: inactive
outcome [14]: inactive
outcome [15]: inactive

CC(=O)Nc1ccc(S(=O)(=O)Cl)cc1
Potency [1]: inactive
Potency [2]: inactive
outcome [3]: inactive
outcome [16]: inactive
outcome [8]: inactive
Potency (Aromatase (Homo sapiens)): inactive
Potency [9]: inactive
Potency [10]: inactive
Potency [17]: inactive
outcome [11]: inactive
Potency [12]: inactive
outcome [18]: inactive
Potency [19]: inactive
outcome [13]: inactive
outcome [14]: inactive
outcome [15]: inactive

O=C1c2cccc3c2[C@H](CCC3)CN1[C@@H]1CN2CCC1CC2
Potency [1]: 23.7 µM (active)
Potency [2]: 18.8 µM (active)
outcome [3]: inactive
outcome [16]: inactive
outcome [5]: inactive
Potency [6]: inactive
Potency (Aromatase (Homo sapiens)): inactive
Potency [9]: inactive
Potency [10]: inactive
outcome [11]: inactive
outcome [18]: inactive
Potency [19]: inactive
outcome [15]: inactive

Cc1cccc2nccnc12
Potency [1]: inactive
Potency [2]: inactive
outcome [3]: inactive
outcome [4]: inactive
outcome [16]: inactive
outcome [5]: inactive
Potency [7]: inactive
outcome [8]: inactive
Potency (Aromatase (Homo sapiens)): inactive
Potency [9]: inactive
Potency [10]: inactive
Potency [17]: inactive
outcome [11]: inactive
outcome [18]: inactive
Potency [19]: inactive
outcome [13]: inactive
outcome [14]: inactive
outcome [15]: inactive

Nc1nnc(-c2cccc(Cl)c2Cl)c(N)n1
Potency [1]: inactive
Potency [2]: inactive
outcome [3]: inactive
outcome [16]: inactive
outcome [8]: inactive
Potency (Aromatase (Homo sapiens)): inactive
Potency [9]: inactive
Potency [10]: inactive
Potency [17]: inactive
outcome [11]: inactive
Potency [12]: inactive
outcome [18]: inactive
Potency [19]: inactive
outcome [13]: inactive
outcome [14]: inactive
outcome [15]: inactive

Nc1cccc(O)c1
Potency [1]: inactive
Potency [2]: inactive
outcome [3]: inactive
outcome [4]: inactive
outcome [5]: inactive
Potency [7]: inactive
outcome [8]: inactive
Potency (Aromatase (Homo sapiens)): inactive
Potency [9]: inactive
Potency [10]: 35.4 µM (active)
Potency [17]: inactive
outcome [11]: inactive
outcome [18]: inactive
outcome [13]: inactive
outcome [14]: inactive
outcome [15]: inactive

CC(CO)c1ccccc1 (configuration not stated)
Potency [1]: inactive
Potency [2]: inactive
outcome [3]: inactive
outcome [4]: inactive
outcome [16]: inactive
outcome [5]: inactive
Potency [7]: inactive
outcome [8]: inactive
Potency (Aromatase (Homo sapiens)): inactive
Potency [9]: inactive
Potency [10]: inactive
Potency [17]: inactive
outcome [11]: inactive
Potency [12]: inactive
outcome [18]: inactive
Potency [19]: inactive
outcome [13]: inactive
outcome [14]: inactive
outcome [15]: inactive

COCCOCCOCCOCCOCCO
Potency [1]: inactive
Potency [2]: inactive
outcome [3]: inactive
outcome [16]: inactive
outcome [8]: inactive
Potency (Aromatase (Homo sapiens)): inactive
Potency [9]: inactive
Potency [10]: inactive
Potency [17]: inactive
outcome [11]: inactive
Potency [12]: inactive
outcome [18]: inactive
Potency [19]: inactive
outcome [13]: inactive
outcome [14]: inactive
outcome [15]: inactive

CCOC(=O)CC(=O)c1ccccc1
Potency [1]: inactive
Potency [2]: inactive
outcome [3]: inactive
outcome [4]: inactive
outcome [16]: inactive
outcome [5]: inactive
Potency [7]: inactive
outcome [8]: inactive
Potency (Aromatase (Homo sapiens)): inactive
Potency [9]: inactive
Potency [17]: inactive
outcome [11]: inactive
Potency [12]: inactive
outcome [18]: inactive
Potency [19]: inactive
outcome [13]: inactive
outcome [15]: inactive

CCN1CCc2nc(N)oc2CC1
Potency [1]: inactive
Potency [2]: inactive
outcome [3]: inactive
outcome [16]: inactive
outcome [5]: inactive
Potency [6]: inactive
Potency [7]: inactive
outcome [8]: inactive
Potency (Aromatase (Homo sapiens)): inactive
Potency [9]: inactive
Potency [10]: inactive
Potency [17]: inactive
outcome [11]: inactive
Potency [12]: inactive
outcome [18]: inactive
Potency [19]: inactive
outcome [13]: inactive
outcome [15]: inactive

BrCCCCCBr
Potency [1]: inactive
Potency [2]: inactive
outcome [3]: inactive
outcome [4]: inactive
outcome [5]: inactive
Potency [6]: inactive
Potency [7]: inactive
outcome [8]: inactive
Potency (Aromatase (Homo sapiens)): inactive
Potency [9]: inactive
Potency [10]: inactive
Potency [17]: inactive
outcome [11]: inactive
outcome [18]: inactive
Potency [19]: inactive
outcome [14]: inactive
outcome [15]: inactive

COc1ccc(C2CNC(=O)C2)cc1OC1CCCC1 (configuration not stated)
Potency [1]: inactive
Potency [2]: inactive
outcome [3]: inactive
outcome [16]: inactive
outcome [8]: inactive
Potency (Aromatase (Homo sapiens)): inactive
Potency [9]: inactive
Potency [10]: inactive
Potency [17]: inactive
outcome [11]: inactive
Potency [12]: inactive
outcome [18]: inactive
Potency [19]: inactive
outcome [13]: inactive
outcome [14]: inactive
outcome [15]: inactive
